Measured values published in PubChem BioAssay (NCATS).
Results filed as inconclusive are left out. A call without a number means that no potency is given here. A number with no mark means an inactive call. Calls of active or inactive are those of the source. The call rests on the fitted dose curve; in most records, active means well fitted curve in the direction sought with a large enough effect; inconclusive means small, poorly fitted or top-dose-only effect, or another doubt; inactive means no such curve, though single readings can be large; an effect the other way counts as inactive or inconclusive.

Columns and labels:
HACAT = test: qHTS assay to identify novel small-molecules to repurpose for Merkel cell carcinoma treatment (AID 1296009); conditions: MCC and control cell lines, CellTiter-Glo viability, 72 h; at 44.8 µM (top of the series) unless noted; further: nearly all actives have a fitted effect of over 60% in size
In short: (§1)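 Dose-response viability screen; 72 hr exposure at 37 degree celsius; CellTiter-Glo added, 10 min room temperature, luminescence read; RLUs scaled between no-cell and DMSO wells.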

NIH3T3 = test: as above; conditions: MCC and control cell lines, CellTiter-Glo viability, 72 h; at 44.8 µM (top of the series) unless noted
In short: as §1

C33A = test: Primary qHTS to identify gynecologic anti-cancer compounds using libraries of approved drugs and bioactive compounds (AID 1345084); conditions: Gynecologic cancer cell panel viability, ATPlite luminescence, 48 h; series mostly up to 57.5 µM; further: nearly all actives have a fitted effect of over 55% in size; further: potency means the concentration at half of the fitted maximal effect
In short: (§2)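 Five-concentration response, 48 h; readout is ATP-driven luciferase luminescence.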

CAOV3 = test: as above; conditions: Gynecologic cancer cell panel viability, ATPlite luminescence, 48 h; series mostly up to 57.5 µM
In short: as §2

CASKI = test: as above; conditions: Gynecologic cancer cell panel viability, ATPlite luminescence, 48 h; series mostly up to 57.5 µM
In short: as §2

Es-2 = test: as above; conditions: Gynecologic cancer cell panel viability, ATPlite luminescence, 48 h; series mostly up to 57.5 µM
In short: as §2

HeLa = test: as above; conditions: Gynecologic cancer cell panel viability, ATPlite luminescence, 48 h; series mostly up to 57.5 µM
In short: as §2

Hek293T = test: as above; conditions: Gynecologic cancer cell panel viability, ATPlite luminescence, 48 h, control line for the selectivity index; series mostly up to 57.5 µM
In short: as §2

JEG-3 = test: as above; conditions: Gynecologic cancer cell panel viability, ATPlite luminescence, 48 h; series mostly up to 57.5 µM
In short: as §2

Compound	outcome (HACAT)	outcome (NIH3T3)	activity change, negative = cytotoxicity (C33A)	activity change, negative = cytotoxicity (CAOV3)	activity change, negative = cytotoxicity (CASKI)	activity change, negative = cytotoxicity (Es-2)	activity change, negative = cytotoxicity (HeLa)	activity change, negative = cytotoxicity (Hek293T)	activity change, negative = cytotoxicity (JEG-3)	Potency (C33A)	Potency (CAOV3)	outcome (CASKI)	Potency (Es-2)	Potency (HeLa)	Potency (Hek293T)	Potency (JEG-3)
NC(=O)[C@H](Cc1ccccc1)NC(=O)[C@H](CCCN=C(N)N)NC(=O)C12CC3CC(CC(C3)C1)C2	inactive [at 9.27 µM]	inactive [at 9.27 µM]	15.1% [at 11.6 µM]	15.6% [at 11.6 µM]	5.13% [at 11.6 µM]	7.15% [at 11.6 µM]	9.3% [at 11.6 µM]	9.9% [at 11.6 µM]	17.3% [at 11.6 µM]							
COc1cc2c(c(OC)c1O)C(c1ccc(O)cc1)C1C(=O)OC3C(COC(=O)C1=C2)OC(CO)(OC1OC(COC(=O)/C=C/c2ccc(OC4OC(C)C(O)C(O)C4O)cc2)C(O)C(O)C1O)C3O (stereo not given)	inactive [at 9.27 µM]	inactive [at 9.27 µM]	12% [at 11.6 µM]	-2.13% [at 11.6 µM]	3.12% [at 11.6 µM]	0.658% [at 11.6 µM]	-0.142% [at 11.6 µM]	7.04% [at 11.6 µM]	8.95% [at 11.6 µM]							
CC(C)(O)C1CC=C(C(=O)OC[C@H]2O[C@@H](Oc3cc(C(=O)O)cc(O)c3O)[C@H](O)[C@@H](O)[C@@H]2O)CC1 (stereo not given in full)	inactive [at 17.4 µM]	inactive [at 17.4 µM]								inactive	inactive	inactive	inactive	inactive	inactive	inactive
CNC(=O)c1ccc2c(c1)CCO[C@H]2CCN1CCN(c2ccc(C(N)=O)cc2)CC1	inactive	inactive								inactive	inactive	inactive	inactive	inactive	inactive	inactive
COc1cc([C@H]2OC[C@](O)(Cc3ccc(O[C@@H]4O[C@H](CO)[C@@H](O)[C@H](O)[C@H]4O)c(OC)c3)[C@@H]2CO)ccc1O	inactive [at 17.4 µM]	inactive [at 17.4 µM]								inactive	inactive	inactive	inactive	inactive	inactive	inactive
CC(=O)/C=C/C1(O)C(C)(C)CC(O)CC1(C)O (stereo not given)	inactive	inactive								inactive	inactive	inactive	inactive	inactive	inactive	inactive
CC[C@H](NC(=O)c1c(O)c(-c2ccccc2)nc2ccccc12)c1ccccc1	inactive	inactive								inactive	inactive	inactive	inactive	inactive	inactive	inactive
CC1CCC2(NC1)OC1C(O)C3C4CCC5CC(O[C@@H]6O[C@H](CO)[C@@H](O)[C@H](O)[C@H]6O[C@@H]6O[C@@H](C)[C@H](O)[C@@H](O)[C@H]6O)CCC5(C)C4CCC3(C)C1C2C (stereo not given in full)	inactive [at 17.4 µM]	inactive [at 17.4 µM]								inactive	inactive	inactive	inactive	inactive	inactive	inactive
CC(=O)OC/C(=C/C(=O)O)CC[C@@H]1C(C)=CC(=O)[C@@H]2C(C)(C)CCC[C@@]12C	inactive	inactive								inactive	inactive	inactive	inactive	inactive	inactive	inactive
Nc1ncnc2c1c(COc1cccc(Cl)c1)nn2C1CCOCC1	inactive	inactive								inactive	inactive	inactive	inactive	inactive	inactive	inactive
OC[C@H]1O[C@@H](OCc2ccccc2)[C@H](O[C@@H]2OC[C@@H](O)[C@H](O)[C@H]2O)[C@@H](O)[C@@H]1O	inactive [at 17.4 µM]	inactive [at 17.4 µM]								inactive	inactive	inactive	inactive	inactive	inactive	inactive
COC1OC(=O)C2=C1C1(C)CCCC(C)(C)C1CC2O (stereo not given)	inactive	inactive								inactive	inactive	inactive	inactive	inactive	inactive	inactive
CC1CCC2(C(=O)O)CCC3(C)C(=CCC4C5(C)C[C@@H](O)[C@@H](O)C(C)(CO)C5CCC43C)C2C1(C)O (stereo not given in full)	inactive [at 17.4 µM]	inactive [at 17.4 µM]								inactive	inactive	inactive	inactive	inactive	inactive	inactive
CCC1OC(=O)C(C)CC(C)C(=O)/C(C)=C/C(C)C(=O)/C=C/C1(C)O (stereo not given)	inactive	inactive								inactive	inactive	inactive	inactive	inactive	inactive	inactive
CC1(C)CC[C@]2(C(=O)O[C@@H]3O[C@H](CO)[C@@H](O)[C@H](O)[C@H]3O)CC[C@]3(C)C(=CCC4[C@@]5(C)C[C@H](O)[C@H](O[C@@H]6O[C@H](C(=O)O)[C@@H](O)[C@H](O)[C@H]6O)[C@@](C)(CO)C5CC[C@]43C)C2C1 (stereo not given in full)	inactive [at 9.27 µM]	inactive [at 9.27 µM]	-10.3% [at 6.55 µM]	19.8% [at 6.55 µM]	-13.7% [at 6.55 µM]	-1.31% [at 6.55 µM]	-7.43% [at 6.55 µM]	-0.0375% [at 6.55 µM]	-4.92% [at 6.55 µM]							
CCN1CCN(C(=O)N[C@@H](C(=O)N[C@@H]2C(=O)N3[C@@H]2SC(C)(C)[C@@H]3C(=O)O)c2ccccc2)C(=O)C1=O	inactive	inactive								inactive	inactive	inactive	inactive	inactive	inactive	inactive
Cn1c2ccc(NC(=O)c3ccccc3)cc2c(=O)n2nc(C(=O)O)cc12	inactive [at 17.4 µM]	inactive [at 17.4 µM]								inactive	inactive	inactive	inactive	inactive	inactive	inactive
CCCc1[nH]nc2c1C(c1cc(Cl)cc(Cl)c1O)C(C#N)=C(N)O2 (stereo not given)	inactive	inactive								inactive	inactive	inactive	inactive	inactive	inactive	inactive
CC1OC(OC2CCC3(C)C(CCC4(C)C3C=CC35OCC6(CCC(C)(C)CC63)CCC45C)C2(C)CO)C(OC2OC(CO)C(O)C(O)C2O)C(O)C1OC1OC(CO)C(O)C(O)C1O (stereo not given)	inactive [at 9.27 µM]	inactive [at 9.27 µM]	0.873% [at 11.6 µM]	14% [at 11.6 µM]	3.54% [at 11.6 µM]	-0.667% [at 11.6 µM]	5.87% [at 11.6 µM]	6.69% [at 11.6 µM]	8.45% [at 11.6 µM]							
Cc1sc(C)c(C(=O)NC2(c3ccc(C(=O)O)cc3)CC2)c1Cc1ccc(C(F)(F)F)cc1	inactive	inactive								inactive	inactive	inactive	inactive	inactive	inactive	inactive
CNC(C)C(=O)NC(C(=O)N1CCCC1C(=O)Nc1cccc2ncccc12)C(C)C (stereo not given)	inactive	inactive								inactive	10 µM (active)	inactive	inactive	inactive	inactive	inactive
CC(=O)OCC(Cc1ccccc1)NC(=O)C(Cc1ccccc1)NC(=O)c1ccccc1 (stereo not given)	inactive [at 17.4 µM]	inactive [at 17.4 µM]								inactive	inactive	inactive	inactive	inactive	inactive	inactive
CC(C)c1ccc2c(c1)CCC1[C@](C)(C(=O)O)CCC[C@]21C (stereo not given in full)	inactive	inactive								inactive	inactive	inactive	inactive	inactive	inactive	inactive
C=C[C@H]1[C@H](O[C@@H]2O[C@H](CO)[C@@H](O)[C@H](OC(=O)/C=C/c3ccc(O)c(OC)c3)[C@H]2O)OC=C2C(=O)OCC[C@]21O	inactive [at 17.4 µM]	inactive [at 17.4 µM]								inactive	inactive	inactive	inactive	inactive	inactive	inactive
CC1(C)CC[C@]2(C(=O)O)CC[C@]3(C)C(=CCC4[C@@]5(C)C[C@H](O)[C@H](O[C@@H]6O[C@H](CO)[C@@H](O)[C@H](O)[C@H]6O)[C@@](C)(CO)C5[C@H](O)C[C@]43C)[C@@H]2C1 (stereo not given in full)	inactive [at 17.4 µM]	inactive [at 17.4 µM]								inactive	inactive	inactive	inactive	inactive	inactive	inactive
C=C1C2(C)CC3C4(C)C=CC(=O)OC(C)(C)C4CCC3(C)C1(C(=O)OC)C(=O)C(C)(O)C2=O (stereo not given)	inactive [at 17.4 µM]	inactive [at 17.4 µM]								inactive	inactive	inactive	inactive	inactive	inactive	inactive
C/C=C/C=C/C(=O)OC1CC/C=C/C(O)C(O)C(CCC)OC1=O (stereo not given)	inactive	inactive								inactive	inactive	inactive	inactive	inactive	inactive	inactive
COc1cccc(C)c1C(=O)O[C@@H]1C[C@H](O[C@H]2[C@H](O)C[C@H](O[C@@H]3CCC[C@H]4[C@H]3C=C[C@@H]3CCCC/C=C/[C@H]5C=C(C(=O)O)[C@@H](C)C[C@@]56OC(=O)C(=C6O)OC(=O)[C@@]34C)O[C@@H]2C)O[C@H](C)[C@H]1O	inactive [at 9.27 µM]	inactive [at 9.27 µM]	10.8% [at 11.6 µM]	3.73% [at 11.6 µM]	10.4% [at 11.6 µM]	4.28% [at 11.6 µM]	1.33% [at 11.6 µM]	3.45% [at 11.6 µM]	-0.859% [at 11.6 µM]							
CN1CCCC1Cc1c[nH]c2ccc(CCS(=O)(=O)c3ccccc3)cc12 (stereo not given)	inactive	inactive								inactive	inactive	inactive	inactive	inactive	inactive	inactive
CCC1=C(C)C(=O)C(C)CC12C(=O)CCC2C(=O)O (stereo not given)	inactive	inactive								inactive	inactive	inactive	inactive	inactive	inactive	inactive
